The campaign covered roughly 39,000 compounds. About 1,500 (3.8%) were called active. The full list was thinned out, with actives kept by preference.

The experiment has as its system HSkMC (human skeletal muscle cells). The experiment can be described thus: cytotoxicity call (relative viability < 0.9). Conditions: 10 µM.
For the compound `C[C@H](N)C(=O)N1CCc2ccccc2C1`, the cytotoxicity call was “inactive”.
The same measure for `C[C@H](CO)N1C[C@H](C)[C@H](CN(C)C(=O)Nc2ccccc2)OCCCC[C@H](C)Oc2ccc(NC(=O)Nc3cccc4ccccc34)cc2C1=O`: “inactive”; for `C[C@@H]1CCCCO[C@@H](CN(C)CC2CCCCC2)[C@H](C)CN([C@H](C)CO)C(=O)c2cc(NC(=O)Nc3ccc(F)cc3)ccc2O1`: “inactive”.
The same measure for `O=C(O)c1cc(O)c(O)c(O)c1` [listing 1 of 2 here]: “active”; for `O=C(O)c1cc(O)c(O)c(O)c1` [listing 2 of 2 here]: “inactive”; for `Cc1noc(C)c1S(=O)(=O)Nc1ccc2c(c1)CC(=O)N([C@@H](C)CO)C[C@@H](C)[C@@H](CN(C)S(=O)(=O)c1ccccc1)O2`: “inactive”.
On to `COc1cccc2c1C(=O)c1c(O)c3c(c(O)c1C2=O)CC(O)(C(=O)CO)CC3OC1CC(N)C(O)C(C)O1` (stereo unspecified) [listing 2 of 2 here], for which the cytotoxicity call was “inactive”.
The same measure for `CCc1c(O)cc(O)c(C(=O)c2ccc(OCCN3CCOCC3)c(OC)c2)c1CC(=O)N(CCOC)CCOC`: “active”; for `CO[C@H]1O[C@H](CO)[C@@H](OC(=O)Nc2cccc(F)c2)[C@H](OC(=O)Nc2ccccc2-c2ccccc2)[C@@H]1OC(=O)Nc1ccccc1-c1ccccc1`: “active”; for `C[C@@H]1CN([C@H](C)CO)C(=O)CCCn2cc(nn2)CO[C@@H]1CN(C)S(=O)(=O)c1ccc(Cl)cc1`: “inactive”.
The value for `Cc1noc(C)c1S(=O)(=O)Nc1ccc2c(c1)CC(=O)N([C@@H](C)CO)C[C@@H](C)[C@H](CN(C)C(=O)Nc1ccc3c(c1)OCO3)O2` was “inactive”; that for `C[C@@H]1CN([C@H](C)CO)C(=O)CCCn2nncc2CO[C@H]1CN(C)C(=O)Nc1cccc(C(F)(F)F)c1` was “inactive”.
On to `C[C@@H]1CN([C@H](C)CO)C(=O)Cc2cc(NS(=O)(=O)c3cn(C)cn3)ccc2O[C@@H]1CN(C)C(=O)Nc1ccc(F)cc1`, for which the cytotoxicity call was “inactive”.
The value for `COc1cccc2c1C(=O)c1c(O)c3c(c(O)c1C2=O)CC(O)(C(=O)CO)CC3OC1CC(N)C(O)C(C)O1` (stereo unspecified) [listing 1 of 2 here] was “active”.
For the compound `COCC(=O)N1C[C@H](C)[C@H](OC)CN(C)C(=O)c2cc(NC(=O)c3cc(C)on3)ccc2OC[C@@H]1C`, the cytotoxicity call is “inactive”.
The value for `CC[C@H](C)[C@H]1O[C@]2(C=C[C@@H]1C)C[C@@H]1C[C@@H](C/C=C(\C)[C@@H](O[C@H]3C[C@H](OC)[C@@H](O[C@H]4C[C@H](OC)[C@@H](NC(C)=O)[C@H](C)O4)[C@H](C)O3)[C@@H](C)/C=C/C=C3\CO[C@@H]4[C@H](O)C(C)=C[C@@H](C(=O)O1)[C@]34O)O2` was “active”; that for `COc1ccc(NC(=O)N(C)C[C@@H]2OCCCC[C@@H](C)Oc3ccc(NC(=O)Cc4ccccc4)cc3C(=O)N([C@H](C)CO)C[C@H]2C)cc1` was “inactive”; that for `O=C(C[C@@H]1CC[C@@H]2[C@H](COC[C@@H](O)CN2S(=O)(=O)c2ccc(F)cc2)O1)NCc1ccc(Cl)c(Cl)c1` was “inactive”.
The value for `C[C@@H]1CN([C@H](C)CO)S(=O)(=O)c2ccc(C#Cc3ccc(F)cc3)cc2O[C@H]1CN(C)C(=O)CN(C)C` was “inactive”; that for `COc1nc(=NC(=O)NS(=O)(=O)Nc2cccc3cccnc23)nc(OC)[nH]1` was “active”.
The value for `C[C@H](CO)N1C[C@H](C)[C@H](CN(C)C(=O)Nc2ccc3c(c2)OCO3)Oc2c(NC(=O)C3CC3)cccc2C1=O` was “inactive”; that for `C[C@@H]1CN([C@H](C)CO)C(=O)c2cc(NC(=O)Nc3cccc4ccccc34)ccc2O[C@@H]1CN(C)Cc1ccc2c(c1)OCO2` was “inactive”.
Consider `C[C@@H]1CN([C@@H](C)CO)S(=O)(=O)c2ccc(C#CC3CCCC3)cc2O[C@H]1CN(C)C(=O)Cc1ccncc1`, for which the cytotoxicity call is “inactive”.
The same measure for `COc1ccc(NC(=O)Nc2ccc3c(c2)C(=O)N([C@@H](C)CO)C[C@H](C)[C@H](CN(C)C(=O)C2CCCCC2)OCCCC[C@H](C)O3)cc1`: “inactive”; for `CC(C)(C)[S@](=O)N1Cc2cc(C(=O)NCc3ccncc3)nc(-c3cccc(-c4cccc(C#N)c4)c3)c2[C@@H]1CCO`: “inactive”; for `COc1ccc(S(=O)(=O)Nc2ccc3c(c2)CC(=O)N([C@H](C)CO)C[C@@H](C)[C@H](CN(C)Cc2ccc(Oc4ccccc4)cc2)O3)cc1`: “active”.
The same measure for `CCCCCCCCCC[C@@H](O)[C@H]1C=C[C@@H]2C(=O)N(c3ccccc3)C(=O)[C@@H]2N1Nc1ccc([N+](=O)[O-])cc1`: “active”; for `C[C@@H]1CCCCO[C@H](CN(C)C(=O)c2ccncc2)[C@H](C)CN([C@H](C)CO)C(=O)c2cc(NS(=O)(=O)c3ccc(Cl)cc3)ccc2O1`: “inactive”; for `CC[C@@H](C)N[C@H]1CCS(=O)(=O)C1`: “inactive”.
In the case of `C[C@H](CO)N1C[C@H](C)[C@@H](CN(C)Cc2ccc(C(F)(F)F)cc2)Oc2ccc(NC(=O)C3CCCCC3)cc2CC1=O`, the cytotoxicity call is “inactive”.
Turning to `Cc1ccc(S(=O)(=O)Nc2ccc3c(c2)C(=O)N([C@H](C)CO)C[C@H](C)[C@@H](CN(C)C(=O)Nc2ccc(F)cc2)OCCCC[C@H](C)O3)cc1`, the cytotoxicity call is “inactive”.
Take `C[C@H](CO)N1C[C@H](C)[C@H](CN(C)C(=O)Nc2ccc(F)cc2)OCCCC[C@H](C)Oc2ccc(NC(=O)Nc3ccc(F)cc3)cc2C1=O`: the cytotoxicity call is “inactive”.
The same measure for `Cc1ccc(S(=O)(=O)Nc2ccc3c(c2)CC(=O)N([C@H](C)CO)C[C@@H](C)[C@@H](CN(C)Cc2ccncc2)O3)cc1`: “inactive”.
Turning to `CC(C)NC(=O)Nc1cccc2c1O[C@H](CN(C)Cc1ccc3c(c1)OCO3)[C@@H](C)CN([C@H](C)CO)C2=O`, the cytotoxicity call was “inactive”.
The same measure for `C[C@H]1CCCCO[C@H](CN(C)CC2CCCCC2)[C@@H](C)CN([C@@H](C)CO)C(=O)c2cc(NC(=O)Nc3cccc4ccccc34)ccc2O1`: “active”.
The same measure for `C[C@@H]1CN([C@@H](C)CO)C(=O)c2cccc(N(C)C)c2O[C@H]1CN(C)S(=O)(=O)c1ccc(Cl)cc1`: “inactive”; for `C[C@@H]1CN([C@@H](C)CO)C(=O)c2cccc(NC(=O)Nc3ccc(C(F)(F)F)cc3)c2O[C@@H]1CN(C)C(=O)NC1CCCCC1`: “inactive”.
As for `C[C@H](CO)N1C[C@H](C)[C@@H](CN(C)Cc2ccc(Cl)c(Cl)c2)Oc2ccc(NC(=O)Nc3ccc4c(c3)OCO4)cc2CC1=O`, the cytotoxicity call is “active”.
Regarding `COc1ccc(COC[C@]23NC(=S)N(C(=O)c4ccccc4)[C@H](c4ccccc4O2)[C@H]3CO[Si](C)(C)C(C)(C)C)cc1`, the cytotoxicity call was “inactive”.
On to `Cc1c(-c2ccc(C(N)=O)c3[nH]c4cc(C(C)(C)O)ccc4c23)cccc1-n1cnc2ccccc2c1=O`, for which the cytotoxicity call was “active”.
The value for `COC(=O)C[C@H]1CC[C@@H]2[C@H](COC[C@H](O)CN2S(=O)(=O)c2cn(C)cn2)O1` was “inactive”; that for `O=C(N1CCOCC1)[C@]1(CCS(=O)(=O)c2ccccc2)N=C(c2ccc(OCCCO)cc2)O[C@@H]1c1ccccc1` was “inactive”; that for `C[C@H](CO)N1C[C@H](C)[C@H](CN(C)S(=O)(=O)c2cn(C)cn2)Oc2ccc(NS(=O)(=O)c3ccccc3)cc2CC1=O` was “inactive”.
The value for `CCCCCOc1ccc(-c2cc(-c3ccc(C(=O)N[C@H]4C[C@@H](O)[C@@H](O)NC(=O)[C@H]5[C@@H](O)[C@@H](C)CN5C(=O)[C@H]([C@@H](O)CC(N)=O)NC(=O)[C@H]([C@@H](O)[C@@H](O)c5ccc(O)c(OS(=O)(=O)O)c5)NC(=O)[C@H]5C[C@@H](O)CN5C(=O)[C@H]([C@@H](C)O)NC4=O)cc3)no2)cc1` was “inactive”; that for `O=C(N[C@H](NC(=S)Nc1ccc(F)c([N+](=O)[O-])c1)C(Cl)(Cl)Cl)C(c1ccccc1)c1ccccc1` was “active”; that for `C=CC[C@@H](CC(=O)N(CCO)Cc1ccccc1)C(=O)NC[C@@H](OC(=O)[C@@H](CC=C)Cc1ccc(F)cc1)c1ccccc1` was “inactive”.
The value for `O=C(CCCCCNC(=O)OCc1ccc(CO[C@@H]2C[C@H](C3CCCCC3)C=C(C(=O)N3CCN(Cc4ccc5c(c4)OCO5)CC3)O2)cc1)NO` was “inactive”; that for `c1ccc(-c2cccs2)cc1` was “inactive”.
For `COc1ccc(S(=O)(=O)N(C)C[C@H]2Oc3ccc(NS(=O)(=O)c4cccs4)cc3CC(=O)N([C@H](C)CO)C[C@@H]2C)cc1`, the cytotoxicity call is “inactive”.
The same measure for `C[C@H](CO)N1C[C@H](C)[C@@H](CN(C)C(=O)C2CCCCC2)OCCCC[C@H](C)Oc2ccc(NS(=O)(=O)c3ccc(Cl)cc3)cc2C1=O`: “inactive”.
The same measure for `O=C(O)CCSC[C@@H]1O[C@H]2O[C@@H]3[C@@H](O)[C@H](O)[C@H](O[C@@H]4[C@@H](O)[C@H](O)[C@H](O[C@@H]5[C@@H](O)[C@H](O)[C@H](O[C@@H]6[C@@H](O)[C@H](O)[C@H](O[C@@H]7[C@@H](O)[C@H](O)[C@H](O[C@@H]8[C@@H](O)[C@H](O)[C@H](O[C@@H]9[C@@H](O)[C@H](O)[C@H](O[C@@H]1[C@@H](O)[C@@H]2O)O[C@H]9CSCCC(=O)O)O[C@H]8CSCCC(=O)O)O[C@H]7CSCCC(=O)O)O[C@H]6CSCCC(=O)O)O[C@H]5CSCCC(=O)O)O[C@H]4CSCCC(=O)O)O[C@H]3CSCCC(=O)O`: “inactive”.
On to `Cc1noc(C)c1NC(=O)Nc1ccc2c(c1)C(=O)N([C@@H](C)CO)C[C@H](C)[C@@H](CN(C)C(=O)Nc1c(C)noc1C)OCCCC[C@H](C)O2`, for which the cytotoxicity call is “inactive”.
The value for `Oc1ccc(Cl)c2cccnc12` [listing 1 of 2 here] was “inactive”; that for `Oc1ccc(Cl)c2cccnc12` [listing 2 of 2 here] was “active”.
Regarding `C[C@@H]1CCCCO[C@H](CN(C)S(C)(=O)=O)[C@@H](C)CN([C@H](C)CO)C(=O)c2cc(NS(=O)(=O)c3cccs3)ccc2O1`, the cytotoxicity call was “inactive”.
The value for `CO[C@@H]1CN(C)C(=O)c2ccc(NS(C)(=O)=O)cc2OC[C@H](C)N(C(=O)CN(C)C)C[C@@H]1C` was “inactive”; that for `COC[C@H]1CN(C)N=C(C2CC2)O1` was “inactive”; that for `C[C@H](CO)N1C[C@H](C)[C@H](CN(C)C(=O)Nc2ccccc2)Oc2ncc(-c3cccc(C(F)(F)F)c3)cc2C1=O` was “inactive”.
The value for `C[C@@H]1CN([C@@H](C)CO)C(=O)c2cc(NC(=O)NC3CCCCC3)ccc2O[C@@H](C)CCCCO[C@H]1CN(C)C(=O)CCC(F)(F)F` was “inactive”.
The value for `COc1ccc(O)cn1` was “inactive”.
As for `COc1ccc(NC(=O)N(C)C[C@H]2OCCCC[C@@H](C)Oc3ccc(NC(=O)CCC(F)(F)F)cc3C(=O)N([C@H](C)CO)C[C@H]2C)cc1`, the cytotoxicity call was “inactive”.
The value for `C[C@H]1CCCCO[C@@H](CN(C)C(=O)Nc2ccc3c(c2)OCO3)[C@@H](C)CN([C@@H](C)CO)C(=O)c2cc(NC(=O)Cc3ccccc3)ccc2O1` was “inactive”; that for `CC(C)NC(=O)N(C)C[C@H]1Oc2c(NS(=O)(=O)c3ccc(Cl)cc3)cccc2C(=O)N([C@H](C)CO)C[C@@H]1C` was “inactive”.
The value for `O=C1CCNc2cc3ccccc3cc21` was “active”; that for `Cc1ccc(S(=O)(=O)Nc2ccc3c(c2)C(=O)N([C@@H](C)CO)C[C@@H](C)[C@@H](CN(C)Cc2ccc(-c4ccccc4)cc2)O3)cc1` was “inactive”; that for `C[C@H](CO)N1C[C@H](C)[C@@H](CN(C)Cc2ccc(-c3ccccc3)cc2)Oc2ccc(NS(=O)(=O)c3ccc(Cl)cc3)cc2CC1=O` was “inactive”.

(Values after the antibiotic and cytotoxicity screens of Wong et al. (2023).)
